We go through 13 compounds from PubChem BioAssay (NCATS).

The structures appear in SMILES notation. Results filed as inconclusive are left out. The source made the active and inactive calls. Calls follow the shape of the dose curve; as a rule, active = well fitted inhibition curve with a large enough effect; inconclusive = small, poorly fitted or top-dose-only effect; inactive = flat fitted curve, though single readings scatter.

Experiment in all cases: qHTS profiling for inhibitors of Plasmodium falciparum proliferation (AID 504749); also: nearly all actives have a fitted effect of over 60% in size
Common to all, as to conditions: P. falciparum in erythrocytes, SYBR Green DNA, 72 h; series mostly up to 12.8 µM

In one test the test system is C2A. In short, it runs like this: (§1)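 In a 72 h erythrocytic culture (37 C, humidified, 5% CO2) at 2.5% hematocrit and 0.3% starting parasitemia, compounds were tested; SYBR Green I in detergent lysis buffer stained parasite DNA overnight.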
Another test concerns CP185. In short, it runs like this:
as §1

Another test deals with CP211. In short, it runs like this: as §1
The subject of the next test is CP217. Summed up:
as §1

A further test has as its system CP250. In short, it runs like this: as §1
For a further test, the system named is CP252. Summed up:
as §1

A further test deals with CP256. Summed up: as §1
For a further test, the system named is CP291. In short, it runs like this:
as §1

The test system of a further test is CP305. Summed up:
as §1

The test system of another test is CP325. Summed up:
as §1

In another test the test system is CP329. In short, it runs like this:
as §1

Another test has as its system CP335. Summed up:
as §1

A further test deals with Dd2. Summed up:
as §1

The test system of another test is ECU. In short, it runs like this: as §1
A further test relates to HB3. Summed up:
as §1

Another test relates to N140. Summed up:
as §1

Another test relates to PC15. In short, it runs like this:
as §1

The next test concerns PC49. In short, it runs like this: as §1
A further test relates to SC27B. In short, it runs like this:
as §1

Another test has as its system TAB113. In short, it runs like this: as §1
Potency is read from the fitted curve at half-maximal effect.

With `CO[C@]1(NC(=O)CSCC#N)C(=O)N2C(C(=O)O)=C(CSc3nnnn3C)CS[C@H]21`, the Potency result in the test with C2A, in the test with CP185, in the test on CP211, with CP217, with CP250 and in the test on CP252 was “inactive” each time. The Potency result in the test on CP256, with CP291, with CP305, with CP325, in the test on CP329 and with CP335 was “inactive” each time. Further, the Potency entry with Dd2, in the test with ECU, in the test on HB3, in the test on N140, in the test with PC15 and in the test with PC49 was “inactive” throughout. Besides, the Potency result with SC27B and with TAB113 was “inactive” in each case.

As for `CN(C)[C@@H]1C(=O)C(C(N)=O)=C(O)[C@]2(O)C(=O)C3=C(O)c4c(O)ccc(Cl)c4[C@H](O)[C@H]3C[C@@H]12`, the Potency result in the test on C2A, in the test on CP185, in the test on CP211, in the test with CP217, in the test on CP250 and with CP252 was “inactive” throughout. Besides, the Potency result in the test on CP256, in the test with CP291, with CP305, in the test on CP325, with CP329 and in the test on N140 was “inactive” throughout. Also, the Potency entry in the test on PC15, in the test with PC49, in the test on SC27B and in the test with TAB113 was “inactive” throughout. In addition, in the test on Dd2, the Potency is 3.16 µM (active).

As to `C[C@H](NCCc1ccc(O)cc1)[C@@H](O)c1ccc(O)cc1`, the Potency entry in the test on C2A, in the test on CP185, in the test with CP211, in the test on CP217, in the test on CP250 and with CP252 was “inactive” in each case. Moreover, the Potency entry in the test with CP256, in the test with CP291, with CP305, in the test on CP325, in the test on CP329 and in the test with CP335 was “inactive” each time. In addition, the Potency result in the test with Dd2, in the test on ECU, with HB3, with N140, in the test on PC15 and in the test on PC49 was “inactive” each time. The Potency result with SC27B and in the test on TAB113 was “inactive” each time.

Consider `O=C(c1ccccc1)c1ccc2n1CC[C@H]2C(=O)O`, for which the Potency entry in the test on C2A, in the test with CP185, in the test on CP211, in the test on CP217, in the test with CP250 and in the test with CP252 was “inactive” throughout. Further, the Potency result in the test with CP256, in the test on CP291, in the test on CP305, in the test with CP325, with CP329 and in the test with CP335 was “inactive” throughout. Besides, the Potency result in the test with Dd2, with ECU, in the test on HB3, with N140, with PC15 and with PC49 was “inactive” each time. Besides, the Potency entry with SC27B and with TAB113 was “inactive” in each case.

In the case of `N[C@@H](CO)C(=O)NNCc1ccc(O)c(O)c1O`, the Potency entry with C2A, in the test with CP185, with CP211, in the test with CP217, in the test on CP250 and with CP252 was “inactive” in each case. For the same compound, the Potency entry in the test with CP256, with CP291, with CP305, with CP325, in the test with CP329 and with CP335 was “inactive” in each case. For the same compound, the Potency result in the test with Dd2, in the test on ECU, in the test on HB3, with N140, in the test with PC15 and in the test with PC49 was “inactive” each time. Also, the Potency result in the test on SC27B and in the test on TAB113 was “inactive” in each case.

With `CCCN[C@@H](C)C(=O)Nc1ccccc1C`, the Potency result in the test on C2A, in the test on CP185, in the test with CP211, with CP217, with CP250 and with CP252 was “inactive” in each case. The Potency entry in the test with CP256, in the test on CP291, with CP305, in the test with CP325, with CP329 and with CP335 was “inactive” throughout. Further, the Potency entry with Dd2, in the test on ECU, in the test with HB3, in the test on N140, in the test with PC15 and with PC49 was “inactive” each time. Moreover, the Potency result in the test with SC27B and in the test on TAB113 was “inactive” in each case.

As to `CC[C@]1(C)CC(=O)NC1=O`, the Potency entry in the test with C2A, in the test on CP185, with CP211, in the test on CP217, with CP250 and in the test on CP252 was “inactive” in each case. Further, the Potency result in the test with CP256, in the test with CP291, in the test with CP305, with CP325, with CP329 and in the test on CP335 was “inactive” throughout. Moreover, the Potency result with Dd2, in the test with ECU, in the test on HB3, with N140, with PC15 and in the test on PC49 was “inactive” throughout. The Potency entry in the test with SC27B and with TAB113 was “inactive” throughout.

In the case of `CC[C@H](NC(C)C)[C@H](O)c1ccc(O)c(O)c1`, the Potency result in the test with C2A, in the test on CP185, with CP211, in the test on CP217, in the test with CP252 and in the test with CP256 was “inactive” each time. Also, the Potency result in the test on CP291, in the test on CP305, with CP325, in the test on CP329, in the test with CP335 and with Dd2 was “inactive” throughout. Further, the Potency entry in the test on ECU, in the test with HB3, with N140, in the test with PC49, with SC27B and in the test with TAB113 was “inactive” in each case.

On to `C[C@@H]1c2cccc(O)c2C(O)=C2C(=O)[C@@]3(O)C(O)=C(C(N)=O)C(=O)[C@@H](N(C)C)[C@@H]3[C@@H](O)[C@@H]21`, for which the Potency result in the test with CP211, with CP217, with CP250, with CP329, in the test with N140 and in the test with PC15 was “inactive” in each case. Besides, in the test on PC49, the Potency result is “inactive”. Further, the Potency in the test on CP335 is 4.26 µM (active); in the test with Dd2, 3.98 µM (active).

On to `C[C@@H]1COc2c(N3CCN(C)CC3)c(F)cc3c(=O)c(C(=O)O)cn1c23`, for which the Potency result in the test with C2A, in the test on CP185, with CP211, in the test with CP217, with CP250 and with CP252 was “inactive” throughout. Moreover, the Potency entry in the test with CP256, in the test on CP291, with CP305, with CP325, in the test on CP329 and with CP335 was “inactive” throughout. In addition, the Potency entry with Dd2, in the test with ECU, in the test with HB3, in the test with N140, in the test with PC15 and in the test with PC49 was “inactive” each time. Moreover, the Potency entry in the test with SC27B and in the test on TAB113 was “inactive” in each case.

On to `CC(=O)N(CC(O)CN(C(C)=O)c1c(I)c(C(=O)NC[C@@H](O)CO)c(I)c(C(=O)NC[C@@H](O)CO)c1I)c1c(I)c(C(=O)NC[C@@H](O)CO)c(I)c(C(=O)NC[C@@H](O)CO)c1I`, for which the Potency result in the test with C2A, with CP185, with CP211, in the test with CP217, in the test on CP250 and with CP252 was “inactive” each time. The Potency entry in the test on CP256, with CP291, in the test with CP305, in the test on CP325, with CP329 and in the test on CP335 was “inactive” in each case. Besides, the Potency entry in the test on Dd2, in the test on ECU, in the test on HB3, with N140, in the test on PC15 and with PC49 was “inactive” each time. The Potency result in the test on SC27B and in the test on TAB113 was “inactive” throughout.

For the compound `CCN[C@@H]1C[C@H](C)S(=O)(=O)c2sc(S(N)(=O)=O)cc21`, the Potency result in the test with C2A, in the test on CP185, in the test with CP211, in the test on CP217, in the test on CP250 and with CP252 was “inactive” throughout. Also, the Potency result in the test on CP256, in the test on CP291, in the test on CP305, in the test with CP325, in the test on CP329 and in the test with CP335 was “inactive” throughout. Further, the Potency result in the test with Dd2, with ECU, with HB3, in the test on N140, in the test with PC15 and in the test with PC49 was “inactive” each time. Also, the Potency entry with SC27B and with TAB113 was “inactive” throughout.

For the compound `C[C@@H](C(=O)O)c1ccc(C(=O)c2cccs2)cc1`, the Potency entry in the test with C2A, in the test with CP185, in the test with CP211, with CP217, in the test with CP250 and with CP252 was “inactive” each time. The Potency result in the test on CP256, in the test on CP291, in the test with CP305, with CP325, in the test with CP329 and in the test on CP335 was “inactive” in each case. In addition, the Potency result in the test with Dd2, in the test on ECU, in the test on HB3, in the test with N140, in the test with PC15 and in the test on PC49 was “inactive” in each case. Moreover, the Potency result in the test with SC27B and with TAB113 was “inactive” each time.
